The source of these data is paper PMC12136788.

T1: UNK ZnF1-3 (human, UniProt Q9C0B0 31-174)
T1 sequence: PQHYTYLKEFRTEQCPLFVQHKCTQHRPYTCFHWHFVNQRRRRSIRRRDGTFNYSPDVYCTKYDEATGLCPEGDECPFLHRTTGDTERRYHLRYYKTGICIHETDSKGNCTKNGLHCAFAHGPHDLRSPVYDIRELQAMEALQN

B1: chr5:128448638:128448639:+_ENSG00000066583_ENST00000173527|hu_mus|hu_hu_hu_mus_False|8_98 (ssRNA)
RNA: GGGAGUUCUACAGUCCGACGAUCGGCACUCGCCUUAAUUAGAUUCUGAAUUUCCUUGAACUUCGGGUGGUCUUUGUCAGCCACCAGCUGUAGGAGGACAGCCUCACUAGUGGUCACGAUGAUCCCAGUUCGAGCGAGACGCUCCAACAGAGGAUUGAGCAUCA
B2: chr12:39763582:39763583:-_ENSG00000139116_ENST00000544797|hu_mus|hu_hu_hu_mus_False|1_28 (ssRNA)
RNA: GGGAGUUCUACAGUCCGACGAUCCUCUAGGAACUGGGCAUUCACUUUGAAUUCAGGAGGGGGCAGCCCGUUUUUAAUCGCUGAGGUCUUUUUCUCAUCAAUACUCUUAAAAAGGUGUCUAACAGCACGAGAGAUGAUACCCAGCAACAGAGGAUUGAGCAUCA
B3: chr8:86505109:86505110:+_ENSMUSG00000005469_ENSMUST00000005606|mus_mus|motif|central (ssRNA)
RNA: GGGAGUUCUACAGUCCGACGAUCCUUGUGCUUCACCAGCAUCACUCGCCCAAAGGAGCCGGUGCCAAGGGUCUUGAUUCGGUCAAACUGAUCCAACUGGGCUGUAUUCUGAGAAGGGGUCUCCCAUUUUUUCAGGAAAUCUUCCAACAGAGGAUUGAGCAUCA
B4: chr1:153198750:153198751:+_ENSMUSG00000023150_ENSMUST00000023918|perfect_dup|FALSE|FALSE (ssRNA)
RNA: GGGAGUUCUACAGUCCGACGAUCUUCUGGAUUGAGAUCAUCCAACUUCACAUGAGAAACUCCAUGAGGGUCACUGUCACUAUUGAAGAUUUCAAAUAGAUAGGGGCUACAGCAAGCCAGGACUGCCCUGUGUGCUAGCAUCUCCAACAGAGGAUUGAGCAUCA
B5: chr3:100366718:100366719:-_ENSMUSG00000008763_ENSMUST00000008907|mus_hu|FALSE|FALSE (ssRNA)
RNA: GGGAGUUCUACAGUCCGACGAUCAUUCUUAAAGAAAAAUCUAUUAUCUGUUAGCAUGAUUGGAGCACUGCAAUGUAUAUGCUAGUAAUAUGGUGUGUAAUUUCACAAGCAAUUUUAUGAGUUCUGCAAUUGCUAGGCUCAAACCAACAGAGGAUUGAGCAUCA
B6: chr1:153198750:153198751:+_ENSMUSG00000023150_ENSMUST00000023918|perfect_dup|FALSE|FALSE (ssRNA)
RNA: GGGAGUUCUACAGUCCGACGAUCUUCUGGAUUGAGAUCAUCAAAUUUAACGUGAGAAAUUCCAUGAGGAUCACUAUCACUAUUAAAGAUUUCAAAUAAAUAGGGACUGCAGCAAGCUAGCACUGCUCUGUGUGCUAACAUUUCCAACAGAGGAUUGAGCAUCA
B7: chr2:48034705:48034706:-_ENSG00000138081_ENST00000403359|hu_hu|FALSE|FALSE (ssRNA)
RNA: GGGAGUUCUACAGUCCGACGAUCCAUAGAAAGAACGUACAUACUGGGACAUGAGUACAGUUACAGCAAGUCUAGGUGUGCUAACAAAACAGGGCACAUUCAAGUACAGUAAGAUUUUGCUUGAAAUUAAAAACAAACUACAUGCAACAGAGGAUUGAGCAUCA
B8: chr15:74751088:74751089:-_ENSG00000138629_ENST00000361351|perfect_dup|FALSE|FALSE (ssRNA)
RNA: GGGAGUUCUACAGUCCGACGAUCCGGGUCUGGAACAGAUUCCUGGAGCUUGCCAGCAAUAAGCUGCUUCAGAAAUGAAAUGCUAUAGCCCCCUAGGGAAUAUUCUCCCAGUUCUGUCUCUGGCAACUGAAGAAUAGAUUUUGGCAACAGAGGAUUGAGCAUCA

Over roughly 24,000 sequences, “enrichment r” has its median near 0.99; the highest 2% begin near 3.7. The list comes from a sample in which the highest values are over-represented; it also holds similar and randomly drawn sequences.

In the assay the target is T1, UNK ZnF1-3. Description: nsRBNS (natural sequence RNA bind-n-seq); RBNS binding buffer (assumed for nsRBNS): 25 mM Tris pH 7.5, 150 mM KCl, 3 mM MgCl2, 0.01% Triton X-100, 500 ug/ml BSA, 20 U/ml SUPERase-In, 4 C; UNK is unkempt and MSI1 is Musashi-1; names of the RNAs are library labels; protein concentration not given here; high values mean tight binding.
In turn, B1 gave a binding signal of 0.656 enrichment R.
With B2, the binding signal amounted to 1.45 enrichment R.
B3 came in with a binding signal of 1.11 enrichment R.
Regarding B4, the binding signal was determined as 5.29 enrichment R.
Take B5: the binding signal came out at 0.664 enrichment R.
Turning to B6, the binding signal was 5.29 enrichment R.
The value for B7 was 1.25 enrichment R; that for B8 was 1.14 enrichment R.
